Source: ChEMBL document CHEMBL1157539, “Thousands of chemical starting points for antimalarial lead identification” (Nature, 2010)

How the values were obtained:
Format in all cases: functional
Plasmodium falciparum [1] = experiment: GSK_TCMDC: Inhibition of Plasmodium falciparum 3D7 in whole red blood cells, using parasite LDH activity as an index of growth. Test compounds present at 2uM
Plasmodium falciparum [2] = experiment: GSK_TCMDC: Inhibition of Plasmodium falciparum Dd2 in whole red blood cells, using parasite LDH activity as an index of growth. Test compounds present at 2uM
HepG2 = experiment: GSK_TCMDC: Percent inhibition of human HepG2 cell line. Test compounds present at 10uM.

| SMILES | Inhibition (Plasmodium falciparum [1]) [%] | Inhibition (Plasmodium falciparum [2]) [%] | Inhibition (HepG2) [%] |
| --- | --- | --- | --- |
| COc1ccccc1NC(=O)Nc1cccc(-c2cccc(-c3nc4cccc(C)c4[nH]3)c2)c1 | 100 | 90 | 11 |
| CC1(C)CCC(C)(C)c2c1ccc(C1CCN(CCCCNC(=O)c3ccc(-c4ccc(Cl)cc4)cc3)CC1)c2O | 100 | 72 | 100 |
| Cc1cc(Nc2cccc(Cl)c2)nc2ccc(NC(=O)c3ccc(=O)[nH]c3)cc12 | 100 | 23 | 12 |
| O=C(N[C@H]1CCN(Cc2ccc(OCCN3CCCC3)c(Cl)c2)C1)c1ccc(Cl)c(Cl)c1.O=C(O)C(F)(F)F | 100 | 46 | 68 |
| Cc1cc(C(=O)Nc2ccc3c(ccn3C3CCCN(Cc4ccc(C(F)(F)F)cc4F)CC3)c2)no1 (stereo unspecified) | 92 | 95 | 19 |
| CN(CC(=O)Nc1ccc(F)cc1)C(=O)c1ccc(-c2ccc(F)cc2)o1 | 89 | 84 | 3 |
| CCCCCN1C(=O)N(c2ccc(Cl)c(Cl)c2)C(N(O)C(=O)Nc2ccc(Cl)c(Cl)c2)C1(C)C (stereo unspecified) | 94 | 99 | 0 |
| Cl.N#Cc1ccc2c(c1)CCN(CCC1CCC(NC(=O)c3cc4ccccc4[nH]3)CC1)CC2 (stereo unspecified) | 89 | 25 | 17 |
| COc1cccc(-c2ccc(C(=O)NC3CCN(Cc4ccc(N(C)C)cc4)CC3)s2)c1.O=C(O)C(F)(F)F | 81 | 20 | 8 |
| O=C(O)C(F)(F)F.O=C1CCCN1CCCNCc1cccc(-c2ccc(-c3nc4ccccc4[nH]3)s2)c1 | 97 | 0 | 0 |
| COc1ccccc1CCNc1nc(C)cc(N[C@@H](Cc2ccccc2)C(=O)NCCCOC(C)C)n1.O=C(O)C(F)(F)F | 99 | 32 | 10 |
| O=C(O)C(F)(F)F.Oc1ccc(CCCNc2nc(NCc3cccc4ccccc34)nc(N3CCNCC3)n2)cc1 | 100 | 4 | 9 |
| CN(C)Cc1c(O)ccc2[nH]c(-c3ccc(OC(F)(F)F)cc3)nc12 | 100 | 97 | 24 |
| Cc1c(C(=O)Nc2cc(Sc3ccc(F)cc3)cc([N+](=O)[O-])c2)sc2ncn(Cc3cccc(F)c3)c(=O)c12 | 100 | 53 | 0 |
| COc1ccc(OCCCN2CCN(CC(c3ccc(F)cc3)N3CCN(C(C)C)CC3)CC2)c2ccccc12.O=C(O)C(F)(F)F (stereo unspecified) | 100 | 32 | 30 |
| COc1ccc2c(c1)CC(NCc1ccc(-c3ccc4nc[nH]c4c3)cc1)C2.O=C(O)C(F)(F)F (stereo unspecified) | 100 | 71 | 30 |
| CC(C(=O)N1CCCC1)N1CCN(C(c2ccccc2)c2ccccc2)CC1 (stereo unspecified) | 82 | 56 | 0 |
| N=C(N)Nc1nc(CCCCCCCCc2csc(NC(=N)N)n2)cs1 | 100 | 28 | 27 |
| CC(Cc1ccc(OCCN2CCN(c3cccc(Cl)c3)CC2)cc1)NCC(O)c1cccc(Cl)c1.Cl (stereo unspecified) | 93 | 91 | 48 |

| SMILES | Inhibition (Plasmodium falciparum [1]) [%] | Inhibition (Plasmodium falciparum [2]) [%] | Inhibition (HepG2) [%] |
| --- | --- | --- | --- |
| CC(C)NCC(=O)Nc1cccc(C(=O)Nc2cccc(C(F)(F)F)c2)c1 | 97 | 89 | 6 |
| Cc1n[nH]c2cc(Nc3nccc(Nc4ccc(Oc5ccccc5)cc4)n3)ccc12.Cl | 100 | 98 | 8 |
| Cl.Nc1ccc2c(N)c3ccccc3nc2c1 | 93 | 74 | 20 |
| O=C(O)C(F)(F)F.c1ccc(CCNCc2cccc(-c3ccccc3CNCc3ccc4c(c3)OCO4)c2)nc1 | 90 | 80 | 41 |
| Cc1ccc(Nc2nc(NN=Cc3ccc(-c4ccc([N+](=O)[O-])cc4)o3)nc(N3CCOCC3)n2)cc1Cl | 95 | 47 | 12 |
| CCCNC[C@@H](O)[C@H](Cc1ccccc1)NC(=O)c1cc(NCC)cc(N2CCCC2=O)c1 | 100 | 76 | 0 |
| CN(Cc1cccc(O)c1)C1CCN(c2cc(NC(=O)c3ccc(F)cc3)ccn2)CC1.O=C(O)C(F)(F)F | 94 | 9 | 24 |
| CC(C)(C)c1ccc(NC(=O)Nc2ccc(Cn3ncc(N4CCCNCC4)c(Cl)c3=O)cc2)cc1.O=C(O)C(F)(F)F | 95 | 33 | 0 |
| COc1ccc2nc(-c3cc(-c4ccc(NC(=O)C(C)C)cc4)cnc3N)[nH]c2c1 | 100 | 47 | 43 |
| COc1ccc(Nc2ncc(C#N)c(Nc3ccccc3C(N)=O)n2)cc1N1CCN(C)CC1.Cl | 93 | 97 | 56 |
| N#CN1CC[C@@H](NS(=O)(=O)Cc2ccc(Cl)c(Cl)c2)C1 | 94 | 94 | 13 |
| CCN1CCc2c1cc(C(=O)N[C@@H](Cc1ccccc1)[C@H](O)CNC(C)(C)c1cccc(C(F)(F)F)c1)cc2N1CCCCS1(=O)=O | 100 | 99 | 6 |
| CN(C)c1nc2cc(-n3cnc4cc(-c5ccc(Cl)cc5)sc4c3=O)ccc2n1CCCN1CCCCC1.O=C(O)C(F)(F)F | 97 | 23 | 55 |
| NC1=NC(c2ccccc2)(c2ccccc2)C(=O)N1C1CCCCC1.O=CO | 100 | 87 | 13 |
| Cc1cc(C)c2nc(N3CCC(C(=O)NCCCN4CCC(N5CCCCC5)CC4)CC3)sc2c1 | 99 | 34 | 99 |
| CCc1c(CCNCCCCCCNC(C)(C)Cc2ccc3c(c2CC)OCO3)ccc(OC)c1OC.Cl | 100 | 50 | 100 |
| COc1ccc(-c2cnc3[nH]cc(-c4ccc(CCC(=O)O)cc4)c3c2)cn1.O=C(O)C(F)(F)F | 98 | 95 | 25 |
| Cl.N[C@@H](CCNCc1ccc(-c2cccnc2)cc1)Cc1ccc(F)c(F)c1 | 98 | 57 | 45 |
| Cn1c(N)cc(-c2ccc(Br)cc2)c2c(=O)nc(N)nc1-2 | 80 | 57 | 5 |

| SMILES | Inhibition (Plasmodium falciparum [1]) [%] | Inhibition (Plasmodium falciparum [2]) [%] | Inhibition (HepG2) [%] |
| --- | --- | --- | --- |
| COc1cc2nc(NCc3cccc(CNC(=O)c4ccc(-c5ccc(C(C)=O)cc5)cc4)c3)nc(N)c2cc1OC.O=C(O)C(F)(F)F | 100 | 72 | 32 |
| CCCC1(NC[C@@H](O)[C@H](Cc2ccccc2)NC(=O)c2cc(NCC)cc(N3CCCCS3(=O)=O)c2)CCCC1.Cl | 100 | 97 | 0 |
| CCN(CC)CCN(Cc1ccc(-c2ccc(C(F)(F)F)cc2)cc1)C(=O)Cn1c(CCc2cccc(F)c2F)cc(=O)c2c1CCCC2.O=C(O)C(O)C(O)C(=O)O | 100 | 95 | 93 |
| CN1CCN(CCCN(Cc2csc(-c3ccc(CNCc4ccccc4)cc3)n2)C(=O)Nc2cccc(Cl)c2)CC1.O=C(O)C(F)(F)F | 100 | 67 | 32 |
| O=C(NCc1ccc(F)cc1)c1cnc(N2CCN(c3ccncc3)CC2)c(Cl)c1.O=C(O)C(F)(F)F | 98 | 44 | 30 |
| Cc1cccc2nc(-c3cccc(-c4ccc(NC(=O)C(C)CN5CCN(C)CC5)cc4)c3)[nH]c12 (stereo unspecified) | 99 | 100 | 7 |
| CCNc1cc(C(=O)N[C@@H](Cc2ccccc2)[C@H](O)CNCc2cccc(-n3ccnc3)c2)cc(N2CCCC2=O)c1.O=C(O)C(F)(F)F | 99 | 96 | 1 |
| CC(C)Oc1cccc(-c2ccc(C(=O)NCC3CCCN(Cc4cccc(C(F)(F)F)c4)C3)s2)c1.O=C(O)C(F)(F)F (stereo unspecified) | 91 | 28 | 10 |
| O=C(NCCCc1ccccc1)c1ccc(O)c(-c2cc(Cl)cc(Cl)c2)c1 | 99 | 98 | 0 |
| CC(C)C[C@H](NC(=O)c1cc2ccccc2s1)C(=O)N[C@H]1CCN(Cc2ccc(OC[C@@H]3CCCN3C)c3ccccc23)C1.O=C(O)C(F)(F)F | 100 | 93 | 69 |
| CC1=C(C(=O)Nc2cc3cn[nH]c3cc2F)C(c2ccc(Cl)c(NS(C)(=O)=O)c2)CC(=O)N1 (stereo unspecified) | 88 | 98 | 2 |
| CC(C)(CNC(=O)C1CCN(CC2CCCCC2)CC1)c1nc(-c2ccc(Cl)c(O)c2)c(-c2ccncc2)[nH]1.Cl | 98 | 31 | 0 |
| CN(C)c1cc2c(Nc3ccc4nc(Cc5ccccc5)[nH]c4c3)ncnc2cn1 [GW301888X] | 85 | 29 | 11 |
| CC(C)NCc1cccc(-c2ccc(-c3nc4ccccc4[nH]3)cc2)c1.O=C(O)C(F)(F)F | 100 | 66 | 4 |
| CN(C)Cc1ccc(-c2cc3c(-c4ccc(CN(C)C)cc4)ccnc3[nH]2)cc1.O=C(O)C(F)(F)F | 100 | 96 | 86 |
| COc1ccc(Oc2ccccc2CNCC2CCN(CC3CCCCC3)CC2)cc1.O=C(O)C(F)(F)F | 85 | 28 | 34 |
| O=C(NC1CC1)c1ccc(N2CCC(Oc3ccc(F)cc3)CC2)nc1 | 89 | 79 | 0 |
| CCCNCc1ccc(-c2ccc(CN(CCOC)C(=O)/C=C/c3ccccc3C)cc2)nc1.O=C(O)C(F)(F)F | 95 | 39 | 13 |
| COc1cc(NC(=O)/C=C/c2ccccc2OC(F)(F)F)cc(OCCN2CCC(O)(c3ccccc3)CC2)c1.O=C(O)C(=O)O | 100 | 50 | 61 |
